Assay outcomes deposited in PubChem by several laboratories.
Sampled rows, rich in hits. Any-hit rate of the full collection: about 4%.
CSC inhib = cancer stem cell viability inhibitors, primary screen, luminescence | cancer stem cell-like cells viability | inhibition, % at 7.5 µM | actives 1.1% (n = 300,000) | AID 2717, 2010; in the data active = inhibition above about 75%; tested in HMLE shEcad cells
Beta apoptosis = inhibitors of cytokine-induced beta cell apoptosis, primary screen, luminescence; INS-1E cytokine-induced death, ATP luminescence, 48 h; percent of positive-control rescue, neutral wells zero; AID 435005, 2010; actives 0.8% (n = 300,000); protection from apoptosis, % (concentration not given with the values);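 active = Every replicate reaches about 75%, or at least half do and their mean reaches it too, limit read from the data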;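 also: higher means more ATP so stronger rescue from cytokine killing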
Shn3 3UTR inh = reduction of Shn3 3'UTR firefly luciferase signal, primary screen, Schnurri-3 inhibitor project, cell-based, Clone20 osteoblasts, set 2 | actives 0.52% (n = 360,000) | Clone20 osteoblast Shn3 3'UTR firefly luciferase, 24 h | inhibition, % at 12.5 µM;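 active = mean inhibition of at least 75% with every replicate also reaching 75%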
PAX8 reporter = inhibitors of PAX8-driven TPO luciferase reporter, primary screen, RMG-I cells, single concentration | SteadyGlo, 24 h | inhibition, % at 12.6 µM | actives 1.2% (n = 360,000) | AID 652154, 2013;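 active = mean replicate inhibition at least 60% with every replicate also reaching 60%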;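 also: luciferase light reporting Pax8 driven TPO promoter activity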
Mdm2 MdmX PPI = inhibitors of human Mdm2-MdmX association, primary screen, cell-based, luminescence, split luciferase, SaOS-2, uHTS; Protein Mdm4 (Homo sapiens) + E3 ubiquitin-protein ligase Mdm2 (Homo sapiens), …; SaOS-2 split-luciferase Mdm2/MdmX complementation; inhibition, % at 8 µM; actives 3% (n = 330,000); AID 485346, 2010;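 active = inhibition of at least 50% at 8 µM in the primary screen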
Target sequence (O15151 whole entry, looked up): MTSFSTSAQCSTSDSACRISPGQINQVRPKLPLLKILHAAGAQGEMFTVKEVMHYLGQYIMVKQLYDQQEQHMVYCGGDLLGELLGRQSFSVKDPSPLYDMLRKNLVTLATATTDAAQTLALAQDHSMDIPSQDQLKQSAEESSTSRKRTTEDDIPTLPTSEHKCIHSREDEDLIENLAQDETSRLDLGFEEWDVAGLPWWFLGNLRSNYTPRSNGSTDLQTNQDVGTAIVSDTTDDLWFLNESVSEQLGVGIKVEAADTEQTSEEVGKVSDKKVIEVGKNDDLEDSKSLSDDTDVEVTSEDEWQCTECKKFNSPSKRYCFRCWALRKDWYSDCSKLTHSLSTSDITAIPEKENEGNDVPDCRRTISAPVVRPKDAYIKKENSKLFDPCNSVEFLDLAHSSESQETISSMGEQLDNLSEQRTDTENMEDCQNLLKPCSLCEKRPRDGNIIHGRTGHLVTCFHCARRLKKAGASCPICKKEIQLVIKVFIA
Target sequence (Q00987 whole entry, looked up): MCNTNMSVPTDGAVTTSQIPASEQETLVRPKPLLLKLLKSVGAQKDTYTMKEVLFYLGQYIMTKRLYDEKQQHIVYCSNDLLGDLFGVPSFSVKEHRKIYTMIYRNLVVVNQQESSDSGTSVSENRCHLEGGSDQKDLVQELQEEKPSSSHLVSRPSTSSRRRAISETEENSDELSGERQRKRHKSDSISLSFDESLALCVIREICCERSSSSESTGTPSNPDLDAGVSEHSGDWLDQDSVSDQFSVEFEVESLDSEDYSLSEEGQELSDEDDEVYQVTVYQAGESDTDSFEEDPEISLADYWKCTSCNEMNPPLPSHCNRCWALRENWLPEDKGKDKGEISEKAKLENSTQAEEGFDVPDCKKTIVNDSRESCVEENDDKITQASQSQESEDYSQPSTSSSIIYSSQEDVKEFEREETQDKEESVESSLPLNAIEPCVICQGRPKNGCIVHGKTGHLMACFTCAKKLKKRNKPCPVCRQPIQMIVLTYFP
Gli-Sufu block = Gli-Sufu pathway antagonists, primary screen, luciferase luminescence, Sufu-KO-LIGHT cells, uHTS | inhibition, % at 5 µM | actives 0.74% (n = 340,000) | AID 588413, 2011 | Sufu-KO-LIGHT fibroblasts, Gli luciferase reporter luminescence;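 active = inhibition above about 55%, limit read from the data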
Large screens that a line does not name were inactive; ! = a repeat was not active.

O=C(COC(=O)c1cn(-c2ccccc2)nc1-c1ccccc1)c1cccc([N+](=O)[O-])c1	Beta apoptosis 102.2
CN1[C@@H]2c3ccc(C4=CCCCC4)c(=O)n3C[C@H]1[C@H](CO)[C@H]2C(=O)NCCc1ccccc1	none (no result: CSC inhib, Beta apoptosis, Shn3 3UTR inh, Mdm2 MdmX PPI, Gli-Sufu block)
NC(=S)N/N=C/c1ccccc1O	Beta apoptosis 92
COc1ccccc1OCCn1cc(/C=N/NC(=O)c2ccncc2)c2ccccc21	none
C/C=C/c1ccc([C@H]2[C@@H](CO)N(S(C)(=O)=O)C23CN(C(=O)CC)C3)cc1	none (no result: CSC inhib, Beta apoptosis, Shn3 3UTR inh, Mdm2 MdmX PPI, Gli-Sufu block)
O=C1CCCc2c1cc(-c1ccccc1)n2-c1ccccc1	none (no result: PAX8 reporter)
Cc1ccccc1N=Nc1ccc(O)c2ncccc12	CSC inhib 99, Beta apoptosis 99, Shn3 3UTR inh inconclusive (no result: Mdm2 MdmX PPI)
C[C@@H]1CCCCO[C@@H](CN(C)C)[C@@H](C)CN([C@H](C)CO)C(=O)c2cc(NC(=O)CCCN(C)C)ccc2O1	none (no result: CSC inhib, Beta apoptosis, Shn3 3UTR inh, Mdm2 MdmX PPI, Gli-Sufu block)
CC(=O)c1ccc(N2CCN(S(=O)(=O)c3ccc4c(c3)CC(C)N4C(C)=O)CC2)cc1 (stereo not given)	Beta apoptosis 91, Gli-Sufu block 57
CCc1ccc(C(=O)CSC2=C(C#N)C(c3ccco3)C(C(C)=O)=C(C)N2)cc1 (stereo not given)	CSC inhib 79.6, Beta apoptosis 110.1 (no result: Shn3 3UTR inh, PAX8 reporter, Gli-Sufu block)
CCN(CC)C(=O)Cn1c(C)c(/C=C/c2cc[n+](C)cc2)c2ccccc21	none
O=C(C1CC1)N1C[C@@H]2N[C@H](C1)C2c1ccc(-c2cccc(F)c2)cc1 (stereo not given in full)	PAX8 reporter 82.7! (no result: CSC inhib, Beta apoptosis, Shn3 3UTR inh, Mdm2 MdmX PPI, Gli-Sufu block)
O=C(NCC[C@H]1CC[C@H](NC(=O)C2CCCCC2)[C@@H](CO)O1)c1cc(Cl)cc(Cl)c1	none (no result: CSC inhib, Beta apoptosis, Shn3 3UTR inh, Mdm2 MdmX PPI, Gli-Sufu block)
O=C(Nc1ccc(Cl)cc1)N[C@H]1CC[C@@H](CCn2cc(C3(O)CCCC3)nn2)O[C@@H]1CO	none (no result: CSC inhib, Beta apoptosis, Shn3 3UTR inh, Mdm2 MdmX PPI, Gli-Sufu block)
COc1ccc(C(=O)c2c(C)c3ccccc3n2CC(O)CNC(C)C)cc1 (stereo not given)	Beta apoptosis 102
COc1ccc(CCNC(=O)c2cc(C(=O)c3cc(Cl)ccc3O)cn(CCc3ccc(OC)cc3)c2=O)cc1	PAX8 reporter 80.2
CN(Cc1ccccc1)C(=O)c1cccc(NC(=O)Cc2ccc([N+](=O)[O-])cc2)c1	Shn3 3UTR inh 88.0
COc1cccc(NC(=O)C2CCN(S(=O)(=O)c3ccc4c(c3)CC(C)N4C(C)=O)CC2)c1 (stereo not given)	none
O=C(Cn1nc(-c2ccccc2)ccc1=O)Nc1ccc(-n2cnnn2)cc1	none
COc1ccc(/C=C/c2nc3ccccc3c(=O)n2-c2cccc(C(=O)O)c2)cc1	none
Cc1ccc(S(=O)(=O)c2c(C)nn(C(C)(C)C)c2OC(=O)c2cccs2)cc1	CSC inhib 84 (no result: PAX8 reporter)
O=[N+]([O-])c1ccccc1N/N=C/c1cccc(O)c1O	CSC inhib 86.4
OC[C@@H]1CN(Cc2ccc(-c3ccccc3)cc2)C[C@H](n2cnc3c(NCc4ccc(F)cc4)ncnc32)O1	Shn3 3UTR inh 81, PAX8 reporter 84 (no result: CSC inhib, Beta apoptosis, Mdm2 MdmX PPI, Gli-Sufu block)
Cc1ccc(S(=O)(=O)Nc2ccc3c(c2)C(=O)N([C@H](C)CO)C[C@@H](C)[C@H](CN(C)C(=O)C2CCCCC2)OCCCC[C@H](C)O3)cc1	PAX8 reporter 74.5 (no result: CSC inhib, Beta apoptosis, Shn3 3UTR inh, Mdm2 MdmX PPI, Gli-Sufu block)
NC(=S)NN=Cc1nccc2c(C(F)(F)C(F)(F)C(F)(F)F)cccc12	PAX8 reporter 75 (no result: CSC inhib, Beta apoptosis, Mdm2 MdmX PPI, Gli-Sufu block)
Cc1nc(NC(=O)c2ccc(Cl)cc2)sc1Cc1ccc2c(c1)OCO2	CSC inhib 78.9
